Reference: PubChem BioAssay (NCATS)
Inconclusive results are not listed. A call without a number means that no potency is given here. Calls of active or inactive are those of the source. Unless noted, calls come from the whole dose curve; as a rule, active = well fitted curve in the direction sought with a large enough effect; inconclusive = small, poorly fitted or top-dose-only effect, or another doubt; inactive = no such curve, though single readings can be large; an effect the other way counts as inactive or inconclusive.

How the values were obtained:
[1] = biological target: Cytochrome P450 2C19 (Homo sapiens) (UniProt P33261); assay: qHTS Assay for Inhibitors and Substrates of Cytochrome P450 2C19 (AID 899); note: potency is the fitted concentration of half-maximal effect; nearly all actives have a fitted effect of over 60% in size
Chain of Cytochrome P450 2C19 (Homo sapiens) (P33261 whole entry, looked up): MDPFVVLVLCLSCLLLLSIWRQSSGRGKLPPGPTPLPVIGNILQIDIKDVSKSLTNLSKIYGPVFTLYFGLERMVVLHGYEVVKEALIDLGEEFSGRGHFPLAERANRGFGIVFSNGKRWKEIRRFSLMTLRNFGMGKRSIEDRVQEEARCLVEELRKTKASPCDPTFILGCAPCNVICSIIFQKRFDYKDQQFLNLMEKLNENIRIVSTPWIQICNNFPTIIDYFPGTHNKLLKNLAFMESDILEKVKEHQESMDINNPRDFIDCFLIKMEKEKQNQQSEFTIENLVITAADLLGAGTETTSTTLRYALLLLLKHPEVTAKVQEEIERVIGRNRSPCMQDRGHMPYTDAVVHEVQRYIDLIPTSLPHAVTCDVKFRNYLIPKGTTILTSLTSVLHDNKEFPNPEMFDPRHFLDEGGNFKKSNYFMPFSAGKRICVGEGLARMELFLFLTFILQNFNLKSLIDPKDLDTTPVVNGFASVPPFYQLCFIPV
In short: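 5 nM human CYP2C19 with 10uM Luciferin-H EGE (at KM) in 50mM KPO4, compound preincubated 10 min at 37C, then NADPH regeneration for 60 min at 37C. Luciferin read by luminescence after detection reagent; normalized to 57uM ketoconazole as full inhibition.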

[2] = qHTS for Inhibitors of the Functional Ribonucleoprotein Complex (vRNP) of Lassa (LASV) Arenavirus: LASV Primary Screen - GLuc reporter signal (AID 1347082; calls by dose curve; tested in HEK293 reporter line; note: nearly all actives have a fitted effect of over 60% in size)
[3] = qHTS for Inhibitors of the Functional Ribonucleoprotein Complex (vRNP) of Lassa (LASV) Arenavirus: Viability assay - alamar blue signal for LASV Primary Screen (AID 1347083; calls by dose curve; tested in HEK293 reporter line; note: nearly all actives have a fitted effect of over 80% in size; note: potency is the fitted concentration of half-maximal effect)
[4] = qHTS for Inhibitors of the Functional Ribonucleoprotein Complex (vRNP) of Lymphocytic Choriomeningitis Arenaviruses (LCMV): Viability assay - alamar blue signal for LCMV Primary Screen (AID 1347085; calls by dose curve; tested in HEK293 reporter line; note: nearly all actives have a fitted effect of over 80% in size; note: potency is the fitted concentration of half-maximal effect)
[5] = biological target: Nucleoprotein (Lymphocytic choriomeningitis virus (strain Armstrong)) (UniProt P09992); assay: qHTS for Inhibitors of the Functional Ribonucleoprotein Complex (vRNP) of Lymphocytic Choriomeningitis Arenaviruses (LCMV): LCMV Primary Screen - GLuc reporter signal (AID 1347086; calls by dose curve; note: nearly all actives have a fitted effect of over 70% in size)
Chain of Nucleoprotein (Lymphocytic choriomeningitis virus (strain Armstrong)) (P09992 whole entry, looked up): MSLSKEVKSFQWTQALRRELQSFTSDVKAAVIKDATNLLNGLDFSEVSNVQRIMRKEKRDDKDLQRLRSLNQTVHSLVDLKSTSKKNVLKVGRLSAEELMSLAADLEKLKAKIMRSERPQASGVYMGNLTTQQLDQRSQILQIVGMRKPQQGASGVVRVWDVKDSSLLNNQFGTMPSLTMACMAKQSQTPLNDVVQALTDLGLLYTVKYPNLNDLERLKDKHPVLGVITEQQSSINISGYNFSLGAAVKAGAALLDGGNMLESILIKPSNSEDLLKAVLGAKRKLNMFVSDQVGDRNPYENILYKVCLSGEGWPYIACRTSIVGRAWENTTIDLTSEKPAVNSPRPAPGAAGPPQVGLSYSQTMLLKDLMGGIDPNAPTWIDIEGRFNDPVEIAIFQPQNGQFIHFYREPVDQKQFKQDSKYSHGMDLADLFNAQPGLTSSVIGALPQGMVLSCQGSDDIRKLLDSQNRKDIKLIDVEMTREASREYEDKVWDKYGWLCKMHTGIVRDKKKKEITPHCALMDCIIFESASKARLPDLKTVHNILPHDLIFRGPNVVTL

[6] = biological target: Alpha-galactosidase (Coffea arabica) (UniProt Q42656); assay: Counterscreen for Glucocerebrosidase Inhibitors: qHTS Assay for Coffee Bean alpha-Galactosidase at pH 5.9 (AID 998)
Chain of Alpha-galactosidase (Coffea arabica) (Q42656 whole entry, looked up): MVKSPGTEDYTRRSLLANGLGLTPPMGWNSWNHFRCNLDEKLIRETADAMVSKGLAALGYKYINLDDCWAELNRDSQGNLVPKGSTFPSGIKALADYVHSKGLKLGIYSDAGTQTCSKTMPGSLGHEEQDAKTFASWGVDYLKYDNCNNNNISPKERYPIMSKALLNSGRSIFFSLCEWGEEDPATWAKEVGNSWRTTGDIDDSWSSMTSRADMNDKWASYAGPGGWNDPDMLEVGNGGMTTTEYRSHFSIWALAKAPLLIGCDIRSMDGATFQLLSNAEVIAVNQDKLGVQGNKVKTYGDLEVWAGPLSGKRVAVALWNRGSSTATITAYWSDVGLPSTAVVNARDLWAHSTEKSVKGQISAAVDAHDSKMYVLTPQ
In short: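 Enzyme 2 nM + cpd (0.7 nM–77 uM titration) + 4-MU-alpha-Gal 80 uM, pH 5.9 citrate/Tween-20, RT 20 min, NaOH/glycine stop pH 10, fluor 365/440. Normalized to no-enzyme and full-activity controls; Hill-fit AC50.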

[7] = Cytotoxicity counterscreen for inhibitors of SARS-CoV-2 cell entry (AID 1645845; calls by dose curve; note: nearly all actives have a fitted effect of over 50% in size)
In short: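 Counterscreen run in the same HEK293-ACE2 line as the pseudotyped-particle entry assay, without particles. Viability after 48 h at 37 C was read as ATP luminescence, scaled between cell-containing and cell-free wells.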

[8] = Confirmatory qHTS for VERO E6 Cytotoxicity Assay: Counterscreen for SARS-CoV-2 CPE Assay (AID 1508605; calls by dose curve; note: potency is the fitted concentration of half-maximal effect; nearly all actives have a fitted effect of over 60% in size)
[9] = Primary qHTS to identify inhibitors of SARS-CoV-2 cell entry (AID 1645846; calls by dose curve; note: nearly all actives have a fitted effect of over 45% in size); conditions: activity change, negative = inhibition: at 57.1 µM (top of the series) unless noted
In short: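 HEK293 cells stably expressing human ACE2, pre-treated 1 h with compound, then infected with MLV particles pseudotyped with Wuhan-Hu-1 spike (C-terminal 19-aa truncation). Luciferase luminescence after 48 h at 37 °C, normalised to spike PP and bald PP.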

[10] = qHTS profiling of the MIPE4 collection as inhibitors of Plasmodium falciparum (3D7) proliferation (AID 743344; call rule not given here); conditions: P. falciparum 3D7 in erythrocytes, SYBR Green DNA fluorescence, 72 h; at 28.5 µM (top of the series) unless noted
In short: (§1)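 Parasite DNA was quantified by SYBR Green I fluorescence (ex 485, em 535 nm) after overnight lysis in saponin/Triton buffer at room temperature. Cultures at 0.3% parasitemia and 2.5% hematocrit were first exposed to compound for 72 h at 37 C; signals were normalised to artemisinin (0.29 uM) and vehicle wells.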

[11] = qHTS profiling of the MIPE4 collection as inhibitors of Plasmodium falciparum (DD2) proliferation (Rep 2) (AID 743346; call rule not given here); conditions: P. falciparum Dd2 in erythrocytes, SYBR Green DNA, 72 h; at 28.5 µM (top of the series) unless noted
In short: as §1

[12] = biological target: Alpha-galactosidase (Coffea arabica) (UniProt Q42656); assay: Counterscreen for Glucocerebrosidase Inhibitors: qHTS Assay for Coffee Bean alpha-Galactosidase at pH 4.5 (AID 957)
In short: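 Quantitative HTS of compounds (0.7 nM to 77 uM) against coffee bean alpha-galactosidase at pH 4.5, measuring 4-methylumbelliferone fluorescence released from 80 uM substrate.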

[13] = Validation screen for inhibitors of Lassa infection (AID 463096; calls by dose curve)
[14] = Inducers of the Endoplasmic Reticulum Stress Response (ERSR) in human glioma: Validation (AID 504836)
In short: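 Stably transfected U87-MG glioma cells carrying a GRP78-based luciferase sensor; 16 h compound incubation. Luminescence end-point read 10 min after Bright-Glo addition at room temperature.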

[15] = biological target: Cytochrome P450 3A4 (Homo sapiens) (UniProt P08684); assay: qHTS Assay for Inhibitors and Substrates of Cytochrome P450 3A4 (AID 884); note: potency is the fitted concentration of half-maximal effect; nearly all actives have a fitted effect of over 50% in size
Chain of Cytochrome P450 3A4 (Homo sapiens) (P08684 whole entry, looked up): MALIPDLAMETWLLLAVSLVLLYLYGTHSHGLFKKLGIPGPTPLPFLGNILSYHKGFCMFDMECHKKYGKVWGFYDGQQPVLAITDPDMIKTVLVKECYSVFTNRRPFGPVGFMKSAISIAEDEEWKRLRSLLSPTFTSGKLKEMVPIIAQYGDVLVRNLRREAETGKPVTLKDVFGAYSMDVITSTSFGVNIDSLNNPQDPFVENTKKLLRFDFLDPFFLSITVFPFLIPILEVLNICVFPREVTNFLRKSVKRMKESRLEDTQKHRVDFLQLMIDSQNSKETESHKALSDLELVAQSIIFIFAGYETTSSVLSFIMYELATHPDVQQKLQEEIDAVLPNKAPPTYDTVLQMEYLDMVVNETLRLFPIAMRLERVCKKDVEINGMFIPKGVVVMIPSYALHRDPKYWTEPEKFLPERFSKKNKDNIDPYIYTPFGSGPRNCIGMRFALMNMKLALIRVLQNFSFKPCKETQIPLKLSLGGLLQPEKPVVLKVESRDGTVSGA
In short: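 Luminescent readout of luciferin produced by CYP3A4 (20 nM) dealkylation of Luciferin-PPXE, 25 uM (its KM). NADPH-driven reaction ran 60 min at RT after 10 min compound preincubation; data scaled to 57 uM ketoconazole as 100% inhibition.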

[16] = biological target: Cytochrome P450 3A4 (Homo sapiens) (UniProt P08684); assay: qHTS Assay for Activators of Cytochrome P450 3A4 (AID 885); note: nearly all actives have a fitted effect of over 65% in size
In short: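 Luminescent readout of luciferin formed from 25 uM Luciferin-PPXE (KM level) by 20 nM CYP3A4 in 200 mM KPO4, with 60 min NADPH-driven reaction at room temperature after 10 min compound exposure. Ketoconazole (57 uM) defined 100% inhibition.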

[17] = qHTS profiling of the MIPE4 collection as inhibitors of Plasmodium falciparum (DD2) proliferation (AID 743345; call rule not given here); conditions: P. falciparum Dd2 in erythrocytes, SYBR Green DNA, 72 h; at 28.5 µM (top of the series) unless noted
In short: as §1

[18] = qHTS profiling of the MIPE4 collection as inhibitors of Plasmodium falciparum (HB3) proliferation (AID 743347; call rule not given here); conditions: P. falciparum HB3 in erythrocytes, SYBR Green DNA, 72 h; at 28.5 µM (top of the series) unless noted
In short: as §1

In the case of `CN(N=O)C(=O)N[C@H]1C(O)OC(CO)[C@@H](O)[C@H]1O` (some centres undefined), the Potency [1] is reported as 7.94 µM (active), the Potency [2] is reported as “inactive” and the Potency [3] is reported as “inactive”. For the same compound, the Potency [4] was “inactive” and the Potency [5] was “inactive”.
In the case of `N#C/C(=C\c1ccc(O)c(O)c1)C(=O)NCCc1ccccc1`, the outcome [6] is reported as “inactive”, the Potency [2] is reported as “inactive” and the Potency [3] is reported as “inactive”. The Potency [4] was “inactive” and the Potency [5] was “inactive”.
In the case of `CN(C)S(=O)(=O)c1ccc2c(c1)C(=Cc1cc3c([nH]1)CCCC3)C(=O)N2`, the Potency [2] is reported as “inactive”, the Potency [3] is reported as 10.9 µM (active) and the Potency [4] is reported as 2.73 µM (active). The Potency [7] was “inactive”.
In the case of `Cc1c(CCOc2ccc(C(=O)O)cc2)c2cc(Cl)ccc2n1C(c1ccccc1)c1ccccc1`, the Potency [2] is reported as “inactive”, the Potency [3] is reported as “inactive” and the Potency [4] is reported as “inactive”. The Potency [8] was 12.6 µM (active), the Potency [7] was “inactive” and the activity change, negative = inhibition [9] was -34.5%.
With `C[C@H](CCC(=O)O)[C@H]1CCC2C3CC[C@@H]4C[C@H](O)CC[C@]4(C)C3CC[C@@]21C` (some centres undefined) the parasite growth, % of DMSO control [10] was 97.3%, the parasite growth, % of control (lower = inhibition) [11] was 65% and the Potency [2] was “inactive”. For the same compound, the Potency [3] was “inactive”, the Potency [4] was “inactive” and the Potency [5] was “inactive”.
With `Clc1nccc2c1ccc1ccccc12` the outcome [12] was “inactive”, the outcome [6] was “inactive” and the Potency [13] was “inactive”. For the same compound, the outcome [14] was “inactive”, the Potency [2] was “inactive” and the Potency [3] was “inactive”. For the same compound, the Potency [4] was “inactive”.
In the case of `Nc1nc(OCc2ccccc2)c2[nH]cnc2n1`, the Potency [15] is reported as 7.94 µM (active), the Potency [16] is reported as “inactive” and the Potency [1] is reported as 6.31 µM (active). For the same compound, the outcome [12] was “inactive”, the outcome [6] was “inactive” and the Potency [13] was “inactive”. The outcome [14] was “inactive”, the parasite growth, % of DMSO control [10] was 83.5% and the parasite growth remaining, % of DMSO control (lower = more inhibition) [17] was 103%. The parasite growth, % of control (lower = inhibition) [11] was 72.1%, the growth, % of control [18] was 44% and the Potency [2] was “inactive”. The Potency [3] was “inactive”, the Potency [4] was 17.2 µM (active) and the Potency [7] was “inactive”. The Potency [9] was “inactive”.
